DAX1 inh-1 – NR0B1 (DAX1) inhibition. P51843. HEK293 Gal4-DAX1 luciferase reporter, luminescence. inhibition, % at 6.75 µM. actives 0.99% (n = 340,000). AID 504766;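 active = inhibition above the mean over all tested compounds plus 3 SD, cut at about 4.2% in these data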;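 also: 0% = DAX1-transfected cells with DMSO and 100% = empty-vector control cells with DMSO; inhibition shows as a rise in luminescence from relieved DAX1 repression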
Target sequence (P51843 207-470 limits assumed): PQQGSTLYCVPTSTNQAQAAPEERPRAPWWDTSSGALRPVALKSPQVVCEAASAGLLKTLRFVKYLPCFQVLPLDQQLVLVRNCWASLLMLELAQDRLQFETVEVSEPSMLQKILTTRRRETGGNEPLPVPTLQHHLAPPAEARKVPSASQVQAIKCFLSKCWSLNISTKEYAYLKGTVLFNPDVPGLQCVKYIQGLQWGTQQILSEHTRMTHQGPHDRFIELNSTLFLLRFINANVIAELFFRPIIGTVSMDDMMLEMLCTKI
hgDAF12 agonist – activates the H. glycines DAF-12 receptor ligand-binding domain; actives 1.8% (n = 370,000); AID 687014; HEK293 GAL4-hgDAF12 UAS-luciferase reporter, agonist luminescence; normalized to butyrate control; activation, % at 6.8 µM;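 active = activation above a cutoff set at the mean of all screened compounds plus 3 SD, cut at about 10% in these data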;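 also: 0% = DMSO wells and 100% = sodium butyrate wells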
hcDAF12 agonist – activates DAF-12 receptor from parasite H. contortus | HEK293 hcDAF-12 lit1-tk-luc reporter, luminescence; 0% DMSO, 100% Δ7-dafachronic acid | actives 1.4% (n = 370,000) | activation, % at 6.8 µM | AID 652067;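 active = activation above the mean of all tested compounds plus 3 SD, cut at about 5.5% in these data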;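 also: 100% = response to 3 µM Δ7-dafachronic acid high control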
DAX1 inh-2 – blocks DAX1 repression of SF-1 activated StAR promoter | HEK293T StAR-luciferase reporter, SF-1/DAX-1 repression relief | inhibition, % at 6.8 µM | actives 1.1% (n = 370,000) | AID 652010;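 active = inhibition above the mean over all tested compounds plus 3 SD, cut at about 3.6% in these data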;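 also: 0% = DAX-1 cells with DMSO and 100% = cells lacking DAX-1 with DMSO; higher inhibition means more luminescence from relief of DAX-1 repression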
ssDAF-12 act – S. stercoralis DAF-12 activation, primary screen | HEK293 ssDAF-12/GRIP1 lit1-tk-luc reporter, luminescence; % of 3 µM dafachronic acid response | activation, % at 6.8 µM | actives 1% (n = 370,000);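 active = activation above the mean over all tested compounds plus 3 SD, cut at about 0.9% in these data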;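 also: 0% = DMSO-only wells and 100% = 3 µM delta7-dafachronic acid wells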
* = called active by the depositor; nt = not tested or not shown. Most compounds without a hit are left out; they make up all but 4.1% or so of the library.

SMILES | DAX1 inh-1 | hgDAF12 agonist | hcDAF12 agonist | DAX1 inh-2 | ssDAF-12 act
Cc1ccc(N=Nc2cc(C)ccc2O)c(C)c1 | -2 | 2 | 1 | 1 | 0
C=Cn1ccnc1CC(O)c1ccc(OC)cc1 (stereo unspecified) | 5.8* | -2 | -1 | 0 | -1
O=C(Nc1cccc2nsnc12)c1ccc2c(c1)OCO2 | 1 | 8 | 2 | 1 | -1
CCOC(=O)c1c(NC(=O)COC(=O)c2cc(OC)c(OC)cc2[N+](=O)[O-])sc(C)c1C | 2 | -1 | 3 | 0 | 1.4*
O=C(COC(=O)c1ccccc1-n1cnnn1)c1ccc(F)c(F)c1 | 0 | 8 | 4 | 4.0* | 0.9*
CCc1ccccc1NC(=O)C1COc2ccccc2O1 (stereo unspecified) | 3 | 0 | 0 | 1 | -1
c1ccc(CSCc2cn3ccccc3n2)cc1 | 2 | 13* | 3 | 1 | 0
CN(C)/C=C/C(=O)c1ccc(Cl)cc1 | -1 | 1 | -1 | 1 | -2
CC(=O)N/C(=C/c1ccccc1)C(=O)NC(Cc1ccccc1)C(=O)O (stereo unspecified) | 0 | 11* | -1 | 0 | -1
Cc1ccc(CCNC(=O)CC2Oc3ccc(C)cc3NC2=O)cc1 (stereo unspecified) | 11* | 3 | -1 | 1 | -1
Cc1ccc2c(c1)NC(=O)C(CC(=O)NCCCN1CCCCC1)O2 (stereo unspecified) | 4.5* | 6 | -1 | 0 | -1
COc1ccc(Nc2oc(-c3ccccc3)nc2C#N)cc1 | -1 | 10* | 1 | 0 | -2
COc1ccc2c(c1)[C@@]1(OCCC=C[C@H]1C)C(=O)N2Cc1ccc(Br)cc1 | nt | -2 | -1 | 0 | -1
O=C(NCc1cccc2ccccc12)C1CCCN(c2nc3ccccc3o2)C1 (stereo unspecified) | nt | -1 | 1 | 0 | -1
Cc1cc(O)ccc1N=Cc1c(C(F)(F)F)[nH][nH]c1=O | 4.4* | -1 | 0 | -1 | -1
O=C(Nc1nc2ncccn2c1-c1ccc(C(F)(F)F)cc1)C1CC1 | nt | 2 | 2 | -1 | -1
Cc1c(CCOC(=O)c2ccc([N+](=O)[O-])cc2)sc[n+]1CC(=O)c1ccccc1 | 2 | -4 | -2 | -1 | -1
O=C(O)/C=C/c1cnc2ccccc2n1 | 0 | 2 | 2 | 0 | -1
Cc1sc2nc[nH]c(=S)c2c1-c1ccccc1 | 1 | -3 | 0 | 0 | -2
CC(=O)N1CCN(c2ccc(NC(=O)c3ccccc3)cc2)CC1 | 5.8* | 8 | 2 | 0 | -1
Cc1cc2nc(-c3cccc(Br)c3)c(Cc3cccc(Cl)c3)n2c(C)c1Br | nt | 0 | 2 | 1 | -1
CC(C)CC(NC(=O)c1ccccc1)C(=O)OCC(=O)Nc1ccc(S(N)(=O)=O)cc1 (stereo unspecified) | 4.5* | 2 | -1 | 0 | -2
COc1cccc(NC(=O)c2ccc3nc(C)sc3c2)c1 | 5.5* | 8 | 5.8* | 1 | 0
CCOC(=O)CC[C@@H]1CC[C@]2(CCCN(C(=O)c3ccco3)C2)O1 | nt | -2 | -2 | 0 | -1
COc1ccc(C(=O)Nc2ccc3c(c2)n(C)c(=O)n3C)cc1OC | 2 | 1 | -1 | 0 | -1
SMILES | DAX1 inh-1 | hgDAF12 agonist | hcDAF12 agonist | DAX1 inh-2 | ssDAF-12 act
N#Cc1c(Cl)c(Cl)c2nnc(-c3ccc(Br)cc3)n2c1Cl | nt | 2 | 3 | -1 | 1.2*
CC(=O)c1c(C(C)=O)c(C)n(NC(=O)c2ccncc2)c1C | 5.7* | -1 | 0 | -1 | -1
Cc1ccc2[nH]c3c(c2c1)CN(C(C)C)CC3 | 0 | -1 | 1 | 0 | -1
Cc1ccc2cc(CCNC(=O)c3ccco3)c(=O)[nH]c2c1C | 3 | 13* | 6.5* | 4.4* | 0
O=C(c1ccc(F)cc1F)N1CCC(Oc2cccnc2)CC1 | nt | -3 | -2 | 0 | -1
NC(=O)c1ncn([C@@H]2O[C@H](C(=O)Nc3ccc(C(=O)N4CCCCC4)cc3)[C@@H](O)[C@H]2O)n1 | nt | 2 | -1 | 1 | -1
CC1CC(C)CN(c2oc(Cc3ccccc3)nc2C#N)C1 (stereo unspecified) | -1 | -3 | -2 | 0 | -2
COc1ccc(-c2nc3c4ccccc4ccn3c2C=O)cc1 | 0 | 4 | 3 | 0 | 0
CC(C)c1ccc(OCCCN2CCC(C(O)(c3ccccc3)c3ccccc3)CC2)cc1 | nt | 0 | -2 | 0 | -1
CC(C)c1cc(C(=O)N/N=C/c2c[nH]c3ccccc23)n[nH]1 | 4.7* | 2 | 2 | 0 | -1
Cc1ccn2c(C(=O)c3ccc(Cl)cc3)cnc2c1 | 1 | 13* | 5 | 3.9* | 0
S=c1[nH]nc(-c2n[nH]c3c2CCC3)n1N=Cc1ccc(Br)s1 | nt | -3 | -1 | 0 | -2
O=C(Nc1nc2ccccc2[nH]1)c1ccc(Cl)cc1 | -3 | 10 | 5.8* | 1 | 0
COc1ccc2c(C(=O)c3ccc(C)cc3)n(Cc3ccc(C(N)=O)cc3)[n+]([O-])c2c1 | 2 | 10 | 11* | 2 | 2.1*
O=C(/C=C/c1ccco1)Nc1ccc(-c2nc3ccccc3[nH]2)cc1 | -1 | -4 | -4 | -1 | -1
Cc1occc1-c1nnc(SCC(=O)NCCc2ccccc2)o1 | 1 | 4 | -2 | 0 | 0
CCN1C(=S)SC(=O)C1=C1C=C(C)N(Cc2ccco2)C(C)=C1 | 3 | 12* | 6.5* | 2 | 0
O=C(NCCSC1CCCCC1)c1ccccc1 | 0 | 5 | 1 | 2 | 0
O=C(Nc1ccc(N2CCOCC2)c(Cl)c1)c1ccc(Cl)cc1 | -1 | 0 | 0 | 0 | -1
COC(=O)c1sccc1NC(=O)CSc1ccccc1N | 4.8* | -1 | 0 | 0 | -1
COc1ccc(C(=O)CCNc2ccc(F)cc2)cc1 | 5.2* | 2 | 1 | 1 | -1
CCOc1ccc2ccccc2c1CNc1nnnn1CC | 4.9* | 2 | 0 | 0 | -1
COc1cc(/C=C/c2ccc3cccc(O)c3n2)ccc1O | 1 | 8 | 0 | 0 | -1
Oc1cccc2ccc(/C=C/c3ccccc3Br)nc12 | 3 | 6 | 2 | 0 | 0
COc1cccc(/C=C/C(=O)OCC(=O)Nc2ccc3c(c2)OCO3)c1 | 6.4* | 1 | 0 | 0 | -1

Screens as filed in PubChem BioAssay.
